Where a name gives a salt, the structure may show the parent alone. ± gives the uncertainty stated by the source.

In this assay the test system is NCC-PMP1-C1. Kind of assay: cell viability relative to DMSO control; higher = less growth inhibition. To be noted: 10 µM; 72 h. As to the method: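 NCC-PMP1-C1 pseudomyxoma peritonei cells were seeded in 384-well plates coated with Matrigel and MEF (1e4 cells). Viability was read after 72 h by CCK-8 and expressed as % of the DMSO control, mean ± SD of duplicates.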
Usually cell viability stands for a read-out of living cells in per cent, often relative to untreated cells. On to `Cc1cn(-c2cc(NC(=O)c3ccc(C)c(Nc4nccc(-c5cccnc5)n4)c3)cc(C(F)(F)F)c2)cn1` [Nilotinib (AMN-107)], for which the cell viability came to 70.1 ± 16%.
Take `Nc1cc(C(Cl)=C(Cl)Cl)c(S(N)(=O)=O)cc1S(N)(=O)=O` [Clorsulon]: the cell viability stood at 117 ± 9.7%.
As for `Cc1c2oc3c(C)ccc(C(=O)N[C@@H]4C(=O)N[C@H](C(C)C)C(=O)N5CCC[C@H]5C(=O)N(C)CC(=O)N(C)[C@@H](C(C)C)C(=O)O[C@@H]4C)c3nc-2c(C(=O)N[C@@H]2C(=O)N[C@H](C(C)C)C(=O)N3CCC[C@H]3C(=O)N(C)CC(=O)N(C)[C@@H](C(C)C)C(=O)O[C@@H]2C)c(N)c1=O` [Actinomycin D], the figure is 8.77 ± 0.95%.
In the case of `O=NN(CCCl)C(=O)NC1CCCCC1` [Lomustine], the cell viability was determined as 105 ± 11%.
Regarding `COc1cc2nccc(Oc3ccc(NC(=O)C4(C(=O)Nc5ccc(F)cc5)CC4)cc3)c2cc1OC`, the cell viability stood at 48.9 ± 2.8%.
As for `CNC(=O)c1ccccc1Sc1ccc2c(/C=C/c3ccccn3)n[nH]c2c1` [Axitinib], the cell viability amounted to 61.27 ± 0.13%.
As for `N#CC1(c2ccc(NC(=O)c3cccnc3NCc3ccncc3)cc2)CCCC1` [Apatinib], the figure is 77.6 ± 9.1%.
For the compound `Cc1ccc(C(=O)Nc2ccc(CN3CCN(C)CC3)c(C(F)(F)F)c2)cc1C#Cc1cnc2cccnn12`, the cell viability was 1.8 ± 0.67%.
On to `CCCCCOC(=O)Nc1nc(=O)n([C@@H]2O[C@H](C)[C@@H](O)[C@H]2O)cc1F` [Capecitabine], for which the cell viability was found to be 98.9 ± 16%.
As to `C=CC(=O)N1CCC(Oc2cc3c(Nc4ccc(Cl)c(Cl)c4F)ncnc3cc2OC)CC1` [Poziotinib (HM781-36B)], the cell viability was found to be 76.9 ± 8.5%.
Take `CCc1ccc(CCOc2ccc(CC3SC(=O)NC3=O)cc2)nc1` (stereo unspecified) [Pioglitazone]: the cell viability stood at 92.8 ± 5.5%.
In the case of `COc1cc2c(Oc3ccc4[nH]c(C)cc4c3F)ncnc2cc1OCCCN1CCCC1` [Cediranib (AZD2171)], the cell viability worked out at 22.4 ± 14%.
For `Cc1ccc(-c2cc(C(F)(F)F)nn2-c2ccc(S(N)(=O)=O)cc2)cc1` [Celecoxib], the cell viability turned out to be 99.99 ± 0.53%.
Turning to `Cc1nc(Nc2ncc(C(=O)Nc3c(C)cccc3Cl)s2)cc(N2CCN(CCO)CC2)n1` [Dasatinib], the cell viability was determined as 26.3 ± 4.4%.
For the compound `CO[C@H]1C[C@@H]2CC[C@@H](C)[C@@](O)(O2)C(=O)C(=O)N2CCCC[C@H]2C(=O)O[C@H]([C@H](C)C[C@@H]2CC[C@@H](OCCO)[C@H](OC)C2)CC(=O)[C@H](C)/C=C(\C)[C@@H](O)[C@@H](OC)C(=O)[C@H](C)C[C@H](C)/C=C/C=C/C=C/1C` [Everolimus (RAD001)], the cell viability turned out to be 83.3 ± 7.4%.
In the case of `CC/C(=C(/CC)c1ccc(O)cc1)c1ccc(O)cc1` [Diethylstilbestrol], the cell viability came out at 121.2 ± 0.53%.
`O=C(/C=C/c1cccc(S(=O)(=O)Nc2ccccc2)c1)NO` [Belinostat (PXD101)]: the cell viability was found to be 7.52 ± 0.13%.
Turning to `C[C@]12CC[C@@H]3c4ccc(O)cc4C[C@@H](CCCCCCCCC[S+]([O-])CCCC(F)(F)C(F)(F)F)[C@H]3[C@@H]1CC[C@@H]2O` (stereo partly specified) [Fulvestrant], the cell viability is -7.846 ± 0.067%.
In the case of `COc1cc([C@@H]2c3cc4c(cc3[C@@H](O[C@@H]3O[C@@H]5CO[C@@H](C)O[C@H]5[C@H](O)[C@H]3O)[C@H]3COC(=O)[C@H]23)OCO4)cc(OC)c1O` [Etoposide], the cell viability was found to be 61.1 ± 1.9%.
For the compound `Nc1nc2[nH]cnc2c(=S)[nH]1` [Thioguanine], the cell viability came out at 88.9 ± 9.4%.
With `CC(C)c1nc(CN(C)C(=O)N[C@@H](CCN2CCOCC2)C(=O)N[C@H](CC[C@H](Cc2ccccc2)NC(=O)OCc2cncs2)Cc2ccccc2)cs1` [Cobicistat (GS-9350)], the cell viability was determined as 83.8 ± 3.1%.
For the compound `COc1cc2c(Oc3ccc(NC(=O)C4(C(=O)Nc5ccc(F)cc5)CC4)cc3F)ccnc2cc1OCCCN1CCOCC1`, the cell viability was found to be 2.42 ± 1%.
Consider `O=C1CCC(N2C(=O)c3ccccc3C2=O)C(=O)N1` (stereo unspecified) [Thalidomide], for which the cell viability was 110 ± 6.2%.
As for `Nc1[nH]cnc2ncnc1-2` [Adenine HCl], the figure is 108 ± 25%; as for `CO[C@@]12[C@H](COC(N)=O)C3=C(C(=O)C(C)=C(N)C3=O)N1C[C@@H]1N[C@@H]12` [Mitomycin C], 60.3 ± 9.8%.
`CCC[C@@H]1C[C@@H](C(=O)N[C@@H]([C@H]2O[C@H](SC)[C@H](O)[C@@H](O)[C@H]2O)[C@@H](C)O)N(C)C1` [Lincomycin HCl]: the cell viability was 74.4 ± 15%.

The record behind these values is the supplement of paper PMC8877412.
